# Laboratory results: PubChem BioAssay
# Several values for one entry are separate records, joined by “and”; a condition that tells them apart may be missing. Equal values may be shown once. Records with an inconclusive call do not appear. Activity calls are given as the source filed them.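 How the source made its calls, unless noted: active means compounds whose cell count with miR-34 switched on is under 0.7 times the count with it off; inactive means the rest.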 Peptide text beside a SMILES is read from it. * marks the point of attachment. CH2Cl = ClC*
# Columns and labels:
# [1] = viability loss with induced miR-34 in A549 – imaging, A549 dox-inducible miR-34, nuclei and caspase counts, primary screen (AID 1347080); conditions: A549 miR-34 inducible, Hoechst nuclei count, 48 h
# [2] = chitosan synthesis blockers in C. neoformans – flow cytometry, Cibacron Brilliant Red staining (AID 1347148; call rule not given here;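 further: compound exposure lasted three days at 37 degrees C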); conditions: Cryptococcus neoformans chitosan, stronger effect = lower value; at 10 µM unless noted
# [3] = biological target: ATP-dependent translocase ABCB1 (Homo sapiens) (UniProt P08183); assay: P-glycoprotein substrate transport blockade – cell-based (AID 377; in the data active means fluorescence slope change above about 50%); conditions: MDR1-expressing cells, fluorescent substrate accumulation slope; stronger effect = higher value; concentration not given here
# Sequence of ATP-dependent translocase ABCB1 (Homo sapiens) (P08183 whole entry, looked up): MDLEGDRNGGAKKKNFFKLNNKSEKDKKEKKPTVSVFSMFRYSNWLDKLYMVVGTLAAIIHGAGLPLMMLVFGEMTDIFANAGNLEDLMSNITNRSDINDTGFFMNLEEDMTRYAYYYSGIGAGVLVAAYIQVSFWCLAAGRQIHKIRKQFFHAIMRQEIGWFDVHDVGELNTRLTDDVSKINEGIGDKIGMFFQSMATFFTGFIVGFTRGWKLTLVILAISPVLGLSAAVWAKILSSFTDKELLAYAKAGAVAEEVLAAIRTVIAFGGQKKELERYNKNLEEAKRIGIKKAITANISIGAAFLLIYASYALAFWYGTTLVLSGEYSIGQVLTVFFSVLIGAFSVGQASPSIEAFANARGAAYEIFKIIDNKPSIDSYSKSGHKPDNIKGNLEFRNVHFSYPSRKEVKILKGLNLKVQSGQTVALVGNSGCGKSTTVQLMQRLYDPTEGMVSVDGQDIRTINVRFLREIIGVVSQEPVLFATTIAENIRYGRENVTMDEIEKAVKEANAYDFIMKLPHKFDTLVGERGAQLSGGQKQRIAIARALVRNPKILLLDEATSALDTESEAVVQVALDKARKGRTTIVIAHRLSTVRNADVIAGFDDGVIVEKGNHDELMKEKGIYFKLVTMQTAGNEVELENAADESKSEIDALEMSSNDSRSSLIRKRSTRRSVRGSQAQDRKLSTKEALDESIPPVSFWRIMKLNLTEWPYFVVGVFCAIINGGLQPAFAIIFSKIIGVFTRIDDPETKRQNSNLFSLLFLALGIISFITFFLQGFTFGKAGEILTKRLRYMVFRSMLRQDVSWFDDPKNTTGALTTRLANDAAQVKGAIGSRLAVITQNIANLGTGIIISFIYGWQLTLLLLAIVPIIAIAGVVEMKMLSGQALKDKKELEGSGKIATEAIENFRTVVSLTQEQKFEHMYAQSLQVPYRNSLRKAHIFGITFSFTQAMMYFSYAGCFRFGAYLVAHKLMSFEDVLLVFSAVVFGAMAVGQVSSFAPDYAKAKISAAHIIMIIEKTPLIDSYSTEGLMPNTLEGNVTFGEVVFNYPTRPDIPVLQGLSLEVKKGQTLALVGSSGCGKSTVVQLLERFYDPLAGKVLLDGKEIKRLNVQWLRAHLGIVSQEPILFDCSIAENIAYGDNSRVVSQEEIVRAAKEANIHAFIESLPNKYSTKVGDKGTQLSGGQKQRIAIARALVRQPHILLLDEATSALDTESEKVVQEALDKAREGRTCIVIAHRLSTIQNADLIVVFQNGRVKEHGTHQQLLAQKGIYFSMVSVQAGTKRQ
# [4] = P. berghei load reduction in hepatocytes – cell-based, HepG2, luciferase luminescence, HepG2 viability, primary screen (AID 624349; in the data active means parasite load remaining mostly below about 12%, no sharp cut-off; inactive means mostly above about 10%;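 further: 100% = mean of DMSO negative control wells on the same plate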); conditions: P. berghei liver stage in HepG2, luciferase luminescence, concentration not given here; parasite load remaining: stronger effect = lower value; viability: measured here: HepG2 viability without parasites
# [5] = MELAS cybrid and Rieske KO viability enhancers – cell-based, MELAS cybrids, Rieske KO mouse fibroblasts, CellTiter-Glo, primary screen (AID 1508586;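 active means mean z-score across replicates of 1.96 or higher in either the MELAS or the Rieske mutant cell line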;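 further: z relative to plate mean and SD of compound and empty wells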); conditions: low glucose
# [6] = galactose survival enhancers in mitochondrial complex I cybrids – cell-based, galactose medium, ATP luminescence, primary screen (AID 1645843;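 active means z-score of at least 1.8 in each of two replicates, scored against plate mean and spread of sample wells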;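 further: positive z means more ATP and so rescue of galactose-driven cybrid death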); conditions: complex I mutant cybrid cells, 72 h, stronger effect = higher value
# [7] = stronger effect = lower value, cell number ratio, induced over uninduced
# [8] = measured here: relative caspase fold change +Dox/-Dox
# [9] = measured here: total cells with miR-34 induction, stronger effect = lower value
# [10] = measured here: total cells without miR-34 induction
compound,measurement,setting,value
COc1cc(CNC(=O)CCCCCCC(C)C)c(I)cc1O,fold change,[1]; [7],1.02 (inactive)
same,fold change,[1]; [8],0.817
same,cell count,[1]; [9],5730
same,cell count,[1]; [10],5600
CCCCC/C=C\C/C=C\C/C=C\C/C=C\CCCC(=O)NCCS(=O)(=O)O,fold change,[1]; [7],0.96 (inactive)
same,fold change,[1]; [8],1.07
same,cell count,[1]; [9],5500
same,cell count,[1]; [10],5730
CCCCC/C=C\C/C=C\C/C=C\C/C=C\CCCC(=O)NC[C@H](C)O,fold change,[1]; [7],0.983 (inactive)
same,fold change,[1]; [8],1.04
same,cell count,[1]; [9],6010
same,cell count,[1]; [10],6110
CCCCC/C=C\C/C=C\C/C=C\C/C=C\CCCC(=O)N[C@@H](C)CO,fold change,[1]; [7],1.04 (inactive)
same,fold change,[1]; [8],0.734
same,cell count,[1]; [9],6190
same,cell count,[1]; [10],5940
same,fold fluorescence,[2],6.15 (inactive)
C/C1=C/C(=O)O[C@@H]2C[C@@H](CC[C@H](C)/C=C\CC1)O[C@@](O)([C@@H]1CSC(=O)N1)C2,fold change,[1]; stronger effect = lower value,1.2 (inactive)
same,fold change,[1]; [8],0.63
same,cell count,[1]; [9],1070
same,cell count,[1]; [10],888
CCCCC/C=C\C/C=C\C/C=C\C/C=C\CCCCOC(CO)CO,fold change,[1]; [7],0.983 (inactive)
same,fold change,[1]; [8],0.95
same,cell count,[1]; [9],5720
same,cell count,[1]; [10],5810
N[C@H]1C[C@@H]1c1ccccc1,fluorescence slope change,[3],55% (active)
same,parasite load remaining,[4],52% (inactive) and 79.2% (inactive)
same,viability,[4],46.6% and 238%
same,fold change,[1]; stronger effect = lower value,0.858 (inactive)
same,fold change,[1]; [7],0.985 (inactive)
same,fold change,[1]; [8],1.15 and 1.49
same,cell count,[1]; [9],9050
same,cell count,[1]; [10],9180 and 10500
same,z-score,"[5]; MELAS cybrid survival, CellTiter-Glo 48 h, stronger effect = higher value",0.109 (inactive) and -0.281 (inactive)
same,z-score,"[5]; Rieske KO mouse fibroblast survival, CellTiter-Glo 72 h",-0.102 and -1.1
same,z-score,[6],0.92 (inactive)
CCCCC/C=C\C/C=C\C/C=C\C/C=C\CCCC(=O)OCCN,fold change,[1]; [7],0.993 (inactive)
same,fold change,[1]; [8],0.893
same,cell count,[1]; [9],5780
same,cell count,[1]; [10],5820
C[C@H](N)C(=O)N[C@@H](C)C(=O)N[C@@H](Cc1ccccc1)C(=O)CCl (H-Ala-Ala-Phe-CH2Cl),fold change,[1]; stronger effect = lower value,0.806 (inactive)
same,fold change,[1]; [8],1.41
same,cell count,[1]; [9],2970
same,cell count,[1]; [10],3680
same,fold fluorescence,[2],4.89 [at 147.1 µM] (inactive)
C=C(C)[C@@H]1CCC(C)=C[C@H]1C1=C(O)C(=O)C(CCCCC)=CC1=O,fold change,[1]; [7],1.08 (inactive)
same,fold change,[1]; [8],0.935
same,cell count,[1]; [9],5410
same,cell count,[1]; [10],5000
CCCCCC(/C=C/C=O)OO (stereo not drawn),fold change,[1]; [7],0.987 (inactive)
same,fold change,[1]; [8],1.26
same,cell count,[1]; [9],5780
same,cell count,[1]; [10],5860
C=C(C)[C@H]1O[C@H]2CC[C@@]3(C)[C@@](O)(CC[C@H]4[C@@H]5OC(C)(C)[C@H]6C[C@@H]7C(=C)Cc8c(Cl)cc9[nH]c(c5c9c8[C@@]76O)[C@@]43C)[C@]23O[C@@H]3[C@H]1O,fold change,[1]; stronger effect = lower value,1.28 (inactive)
same,fold change,[1]; [8],1.48
same,cell count,[1]; [9],1060
same,cell count,[1]; [10],826
CC(C)(O)[C@H]1O[C@H]2CC[C@@]3(C)[C@@](O)(CC[C@H]4Cc5c([nH]c6ccccc56)[C@@]43C)C2=CC1=O,fold change,[1]; stronger effect = lower value,1.09 (inactive)
same,fold change,[1]; [8],1.67
same,cell count,[1]; [9],3780
same,cell count,[1]; [10],3460
same,fold fluorescence,[2],8.47 [at 114.8 µM] (inactive)
CC(C)CC(NP(=O)(O)OC1OC(C)C(O)C(O)C1O)C(=O)NC(Cc1c[nH]c2ccccc12)C(=O)O (stereo not drawn),fold change,[1]; stronger effect = lower value,0.95 (inactive)
same,fold change,[1]; [8],0.289
same,cell count,[1]; [9],9030
same,cell count,[1]; [10],9510
C[C@H](CCC(=O)O)C[C@H](C)C[C@H](C)C(=O)/C=C(\O)[C@H](C)C[C@H](C)C/C=C/[C@@H](C)[C@@H](O)[C@@H](C)[C@@H](O)C[C@@H]1CC[C@@](C)([C@H]2CC[C@@](C)([C@@H](C)O)O2)O1,fold change,[1]; [7],0.679 (active)
same,fold change,[1]; [8],0.922
same,cell count,[1]; [9],621
same,cell count,[1]; [10],914
CCCCC/C=C\C/C=C\C/C=C\C/C=C\CCCC(=O)NC,fold change,[1]; [7],0.953 (inactive)
same,fold change,[1]; [8],2.18
same,cell count,[1]; [9],5880
same,cell count,[1]; [10],6170
CCOC(=O)CN1C(=O)CC(C[C@@H](O)C2C[C@@H](C)C[C@H](C)C2=O)CC1=O (stereo partly drawn),fold change,[1]; stronger effect = lower value,1.01 (inactive)
same,fold change,[1]; [8],1.21
same,cell count,[1]; [9],4960
same,cell count,[1]; [10],4910
same,fold fluorescence,[2],10.9 [at 136.1 µM] (inactive)
C[C@@]1(CO)[C@H](O)CC[C@@]2(C)[C@H]1CC[C@H]1C[C@@H]3C[C@@]12CC[C@]3(O)CO,fold change,[1]; stronger effect = lower value,1.03 (inactive)
same,fold change,[1]; [8],0.966
same,cell count,[1]; [9],2420
same,cell count,[1]; [10],2350
COC[C@H]([C@@H](O)[C@@H](O)C(=O)NCC[C@@H](C)c1nc(/C=C/C[C@H]2OC3(C[C@H](O)[C@H]2C)OC([C@@H](C[C@@H](O)[C@@H](C)[C@@H](O)[C@@H](C)/C=C(C)/C(C)=C/C=C/C(C)=C\C#N)OC)[C@@H](OP(=O)(O)O)C3(C)C)co1)N(C)C (stereo partly drawn),fold change,[1]; stronger effect = lower value,0.801 (inactive)
same,fold change,[1]; [8],1.44
same,cell count,[1]; [9],250
same,cell count,[1]; [10],312
same,fold fluorescence,[2],9.76 [at 5 µM] (inactive)
CCCCC/C=C\C/C=C\C/C=C\C/C=C\CCCC(=O)NCc1ccc(O)c(OC)c1,fold change,[1]; stronger effect = lower value,0.841 (inactive) and 1 (inactive)
same,fold change,[1]; [8],1.08 and 0.996
same,cell count,[1]; [9],2750 and 5480
same,cell count,[1]; [10],3270 and 5460
same,fold fluorescence,[2],5.97 [at 113.7 µM] (inactive)
C=C1[C@@H](C)[C@H]2[C@H](Cc3ccccc3)NC(=O)C23[C@H](OC(C)=O)/C=C/[C@](C)(O)C(=O)[C@@H](C)C/C=C/[C@H]3[C@@H]1O (stereo partly drawn),fold change,[1]; [7],1.3 (inactive)
same,fold change,[1]; [8],0.464
same,cell count,[1]; [9],990
same,cell count,[1]; [10],762
COc1cc(/C=C\c2ccc(OC)c(O)c2)cc(OC)c1,fold change,[1]; [7],0.917 (inactive)
same,fold change,[1]; [8],0.882
same,cell count,[1]; [9],1120
same,cell count,[1]; [10],1220
CN=C(NS(=O)(=O)c1ccc(Cl)cc1)N1C[C@H](c2ccccc2)C(c2ccc(Cl)cc2)=N1,fold change,[1]; [7],0.982 (inactive)
same,fold change,[1]; [8],1.16
same,cell count,[1]; [9],5510
same,cell count,[1]; [10],5610
CO[C@@H]1C[C@@H](C[C@H]2CC[C@H](C)[C@H]([C@@H](C)C(=O)O)O2)O[C@]2(O[C@](C)([C@H]3CC[C@@](C)([C@@H]4O[C@@H]([C@H]5O[C@@](O)(CO)[C@H](C)C[C@@H]5C)C[C@@H]4C)O3)C[C@H]2C)[C@@H]1C,fold change,[1]; stronger effect = lower value,0.993 (inactive)
same,fold change,[1]; [8],1.75
same,cell count,[1]; [9],1790
same,cell count,[1]; [10],1800
same,fold fluorescence,[2],5.68 [at 69 µM] (inactive)
CCCCC/C=C\C/C=C\C/C=C\C/C=C\CCCC(=O)N[C@@H](CO)C(=O)O,fold change,[1]; [7],1.06 (inactive)
same,fold change,[1]; [8],1.04
same,cell count,[1]; [9],5850
same,cell count,[1]; [10],5540
CCCCC/C=C\C/C=C\C/C=C\C/C=C\CCCC(=O)N(C)C,fold change,[1]; [7],0.925 (inactive)
same,fold change,[1]; [8],1.14
same,cell count,[1]; [9],5340
same,cell count,[1]; [10],5780
